Molecules are shown by their SMILES. Screen size: about 330,000 compounds; about 1,500 (0.45%) were called active. The sample holds actives, similar compounds and a random draw of the others, so the mix is not that of the screen. Cut-off read from the data, not from the text of the source: active = inhibition above about 45% (passing the limit was not always enough); inconclusive = no clear call, values can overlap the other calls.

This assay deals with Ubiquitin-conjugating enzyme E2 N (Homo sapiens) (UniProt P61088). The experiment in a line: UBC13 polyubiquitin chain formation inhibitors, primary screen, biochemical, TR-FRET, uHTS (AID 485273). The note with it: at 20 µM, hits give high values. (Time-resolved FRET reads energy transfer from a long-lived donor to a nearby acceptor.)
Chain of Ubiquitin-conjugating enzyme E2 N (Homo sapiens) (P61088 whole entry, looked up): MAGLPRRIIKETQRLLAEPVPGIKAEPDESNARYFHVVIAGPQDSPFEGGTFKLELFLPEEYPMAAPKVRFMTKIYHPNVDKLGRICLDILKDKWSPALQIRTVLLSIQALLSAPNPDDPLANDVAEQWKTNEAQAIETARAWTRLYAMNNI
For orientation: inhibition means the drop in the measured response relative to a control, in per cent. In the case of `CC(C)(CCl)C(=O)Nc1ccc(Sc2ccc(F)cc2)cc1`, the inhibition was 7.4% (inactive). Regarding `Cc1ccc(NC(=O)c2cc([N+](=O)[O-])ccc2Cl)c(O)c1`, the inhibition is 2.4% (inactive). As to `CC(C)OCCCNC(=O)CN1C(=O)/C(=C/c2ccccc2F)Oc2ccccc21`, the inhibition was 1% (inactive). For `CN(C(=O)CN(CCO)CC(=O)N(C)C(C)(C)Cc1ccccc1)C(C)(C)Cc1ccccc1`, the inhibition is 57.3% (active).

In the case of `Cn1cc(S(=O)(=O)Nc2ccc(Cl)cc2Cl)c(=O)n(C)c1=O`, the inhibition was -9.5% (inactive). To `COc1cccc(Cn2cnc3c([N+](=O)[O-])c(C)c(C)cc32)c1` belongs 60.4% (active). Next, `OCCn1c(-c2ccccc2)csc1=Nc1ccccc1`: -10.7% (inactive); `CCn1c(SCC(=O)NCC2CCCO2)nc2ccccc21` (configuration not stated): 5.4% (inactive). Next, `COCCCNC(=O)Cn1cc(C(=O)C2CC2)c2ccccc21`: 11.8% (inactive); `S=c1nc2ccccc2c2nc(-c3cccnc3)[nH]n12`: 58.9% (active); `O=C(c1ccc(F)cc1)N1CCC(C(=O)N2CCN(S(=O)(=O)c3ccccc3Br)CC2)CC1`: 13.6% (inactive). Turning to `Cc1cccc(Cn2cnc3c(N)c(C)c(C)cc32)c1`, the inhibition was 3.8% (inactive).

As to `CC(=O)Nc1ccc(NC(=O)c2sc3nc4c(c(-c5ccc(C)cc5)c3c2N)CCC4)cc1`, the inhibition is 54% (active). As to `OCCN(Cc1ccccc1)Cc1ccc(Cl)cc1`, the inhibition is 5.2% (inactive).

Regarding `CCCCn1c(N)c(N(CCOC)C(=O)c2cccc(OCc3ccccc3)c2)c(=O)[nH]c1=O`, the inhibition was 0.1% (inactive). To `CC1CCCN(C(C(=O)Nc2ccc(C(C)C)cc2)c2ccc3c(c2)OCO3)C1` (configuration not stated) belongs 9% (inactive); to `C#CCOCCOCCOCCNc1nc(N2CCN(C(=O)[C@H](Cc3ccc(O)cc3)n3cc(C(N)CC(C)C)nn3)CC2)nc(N2CCN(C(=O)[C@H](CCC(=O)O)n3cc(C(N)[C@H](C)CC)nn3)CC2)n1` (some centres not stated), -7.8% (inactive). With `COc1cc(CNCc2ccc(OC)c3ccccc23)cc(OC)c1OC`, the inhibition is 5.5% (inactive).

`COc1cccc(OC)c1C(=O)Nc1ccc2c(c1)n(C)c(=O)n2C`: the inhibition was 1.6% (inactive). On to `CCCCCCCC1(C)NC(=O)N(CC(=O)Nc2cc(C)on2)C1=O` (configuration not stated), for which the inhibition is 3.7% (inactive). For the compound `CCN(CC)CCNC(=O)CCCCCn1c(=O)[nH]c2cc(C(=O)OC)ccc2c1=O`, the inhibition is 9.7% (inactive). As for `O=C1CC(Cc2ccc(Cl)cc2)C(=O)N1c1cc(Cl)ccn1` (configuration not stated), the inhibition is 0% (inactive).

On to `O=C1c2cccc3cccc(c23)C(=O)N1CCCCCc1n[nH]c(=S)o1`, for which the inhibition was -1.2% (inactive). Next, `CCOC(=O)N1CCN(C(=O)Cc2ccc(-n3c(=S)[nH]c4ccccc4c3=O)cc2)CC1`: 46.3% (active); `O=C(CCl)NNc1nc(-c2ccccc2)c2cc(Cl)ccc2n1`: -10.6% (inactive). To `Cn1c(C(=O)NCCc2ccsc2)cc2c(=O)n(C)c3ccccc3c21` belongs 20.8% (inactive).

With `CC(C)(C)c1nnc(N/N=C/c2ccc(O)cc2)n(N)c1=O`, the inhibition is -10.3% (inactive).

Values taken from PubChem BioAssay AID485273 (Sanford-Burnham Center for Chemical Genomics, 2010).
